Activity calls are given as the source filed them. The calls were made as follows: active = hit-call score of the fitted dose curve at least 0.9, where 1 is the maximum; inactive = score below 0.9.
How the values were obtained:
[1] = read-out: Cyclin Dependent Kinase Inhibitor 1A (CDKN1A), CDKN1A (gene 1026); experiment: LTEA_HepaRG_CDKN1A: Life Technologies and Expression Analysis (LTEA) Assay for Cyclin Dependent Kinase Inhibitor 1A (CDKN1A) using HepaRG (AID 2283450); details: mRNA level, 48 h; actives raise or lower the signal
In short: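 Expression quantified by Fluidigm qRT-PCR with ACTB, GAPDH and POLR2A normalization, fitted bidirectionally against 0.5% DMSO. Cells: HepaRG, plated 48 h then treated 48 h in serum-free induction medium, top concentration 100 uM with half-log dilutions.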

[2] = read-out: Cyclin D1 (CCND1), CCND1 (gene 595); experiment: LTEA_HepaRG_CCND1: Life Technologies and Expression Analysis (LTEA) Assay for Cyclin D1 (CCND1) using HepaRG (AID 2283451); details: mRNA level, 48 h; actives raise or lower the signal;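 as to AC50: differentiated human HepaRG liver cells in serum-free induction medium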
In short: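 Expression of CCND1 was quantified by qRT-PCR on Fluidigm arrays using ACTB, GAPDH and POLR2A as reference genes. HepaRG cultures, plated 48 h beforehand, were dosed for 48 h at up to 100 uM (half-log, 8 points) in 0.5% DMSO.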

[3] = read-out: catalase (CAT), CAT (gene 847); experiment: LTEA_HepaRG_CAT: Life Technologies and Expression Analysis (LTEA) Assay for catalase (CAT) using HepaRG (AID 2283452); details: mRNA level, 48 h; actives raise or lower the signal
In short: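 Expression of CAT was quantified by TaqMan qRT-PCR with ACTB/GAPDH/POLR2A normalization after 48 h chemical exposure of HepaRG. Eight-point half-log series, top 100 uM, in 0.5% DMSO; gain or loss fitted against vehicle.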

[4] = read-out: flavin-containing dimethylaniline monooxygenases 3 (FMO3), FMO3 (gene 2328); experiment: LTEA_HepaRG_FMO3: Life Technologies and Expression Analysis (LTEA) Assay for flavin-containing dimethylaniline monooxygenases 3 (FMO3) using HepaRG (AID 2283453); details: mRNA level, 48 h; actives raise or lower the signal;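 as to AC50: differentiated human HepaRG liver cells in serum-free induction medium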
In short: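 Differentiated HepaRG cells in serum-free induction medium, exposed 48 h in duplicate to 8 half-log concentrations up to 100 uM in 0.5% DMSO. FMO3 mRNA by qRT-PCR, normalized to ACTB, GAPDH, POLR2A; bidirectional fit vs DMSO.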

[5] = read-out: Cytochrome P450 (CYP1A1), CYP1A1 (gene 1543); experiment: LTEA_HepaRG_CYP1A1: Life Technologies and Expression Analysis (LTEA) Assay for Cytochrome P450 (CYP1A1) using HepaRG (AID 2283454); details: mRNA level, 48 h; actives raise or lower the signal
In short: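 CYP1A1 transcript levels measured by Fluidigm qRT-PCR against three housekeeping genes, 48 h after chemical dosing of human HepaRG cells (highest concentration 100 uM, half-log steps, 0.5% DMSO vehicle). Gain or loss of signal fitted relative to DMSO.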

[6] = read-out: CFLAR gene, CFLAR (gene 8837); experiment: LTEA_HepaRG_CFLAR: Life Technologies and Expression Analysis (LTEA) Assay for CFLAR gene using HepaRG (AID 2283455); details: mRNA level, 48 h; actives raise or lower the signal
In short: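 HepaRG, 48 h exposure, 8-pt conc-response (100 uM top, half-log), 0.5% DMSO vehicle, duplicates. CFLAR expression by qRT-PCR; ACTB/GAPDH/POLR2A normalization; gain or loss fit vs DMSO baseline.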

[7] = read-out: Forkhead box O1 (FOXO1), FOXO1 (gene 2308); experiment: LTEA_HepaRG_FOXO1: Life Technologies and Expression Analysis (LTEA) Assay for Forkhead box O1 (FOXO1) using HepaRG (AID 2283456); details: mRNA level, 48 h; actives raise or lower the signal
In short: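 Readout is FOXO1 transcript level by multiplexed qRT-PCR against three housekeeping genes, curve-fitted in both directions relative to 0.5% DMSO vehicle. Human HepaRG cultures received chemicals for 48 h, up to 100 uM in half-log steps.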

[8] = CEETOX_H295R_TESTO: CeeTox H295R High-throughput Steroidogenesis Assay for Testosterone (TESTO) (AID 2283457); details: actives raise or lower the signal
In short: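 Testosterone secreted into the medium over 48 h by H295R cells (maximum passage 10) was quantified by LC-MS/MS after MTBE extraction. Fitted in both directions against DMSO, with concentrations diluted until MTT viability was ≥70%.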

[9] = read-out: growth arrest and DNA damage 45 (GADD45A), GADD45A (gene 1647); experiment: LTEA_HepaRG_GADD45A: Life Technologies and Expression Analysis (LTEA) Assay for growth arrest and DNA damage 45 (GADD45A) using HepaRG (AID 2283458); details: mRNA level, 48 h; actives raise or lower the signal
In short: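 Differentiated HepaRG cells exposed 48 h in serum-free induction medium to 8 concentrations, top 100 uM in half-log steps, 0.5% DMSO. GADD45A mRNA quantified by qRT-PCR, normalized to ACTB, GAPDH and POLR2A; bidirectional fit versus DMSO.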

[10] = read-out: Forkhead box O3 (FOXO3), FOXO3 (gene 2309); experiment: LTEA_HepaRG_FOXO3: Life Technologies and Expression Analysis (LTEA) Assay for Forkhead box O3 (FOXO3) using HepaRG (AID 2283459); details: mRNA level, 48 h; actives raise or lower the signal
In short: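 HepaRG, 48 h post-dose; 8 conc., half-log from 100 uM, 0.5% DMSO, duplicates; serum-free induction medium. Readout: FOXO3 mRNA, TaqMan qRT-PCR, housekeeping-normalized. Bidirectional curve fit vs DMSO baseline.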

[11] = read-out: ABC Transporter (ABCB1), ABCB1 (gene 5243); experiment: LTEA_HepaRG_ABCB1: Life Technologies and Expression Analysis (LTEA) Assay for ABC Transporter (ABCB1) using HepaRG (AID 2283460); details: mRNA level, 48 h; actives raise or lower the signal
In short: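 Expression of ABCB1 was quantified by qRT-PCR against three housekeeping genes after human HepaRG cultures received test chemicals for 48 hours. Concentrations spanned eight half-log steps topping at 100 uM in 0.5% DMSO; gain or loss of signal was fitted relative to vehicle.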

[12] = read-out: growth arrest and DNA damage 45 (GADD45B), GADD45B (gene 4616); experiment: LTEA_HepaRG_GADD45B: Life Technologies and Expression Analysis (LTEA) Assay for growth arrest and DNA damage 45 (GADD45B) using HepaRG (AID 2283461); details: mRNA level, 48 h; actives raise or lower the signal
In short: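 Transcript level quantified by Fluidigm TaqMan qRT-PCR with three housekeeping genes for normalization, analyzed for up- or down-regulation against 0.5% DMSO. HepaRG cultures dosed 48 h at eight half-log concentrations up to 100 uM, duplicates.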

[13] = read-out: ABC Transporter (ABCC3), ABCC3 (gene 8714); experiment: LTEA_HepaRG_ABCC3: Life Technologies and Expression Analysis (LTEA) Assay for ABC Transporter (ABCC3) using HepaRG (AID 2283462); details: mRNA level, 48 h; actives raise or lower the signal
In short: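 Transcript level by TaqMan qRT-PCR, normalised to three housekeeping genes, fitted in both directions relative to vehicle. Chemicals tested in duplicate at eight half-log concentrations up to 100 uM for 48 h on HepaRG cells (0.5% DMSO).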

[14] = read-out: ABC Transporter (ABCB11), ABCB11 (gene 8647); experiment: LTEA_HepaRG_ABCB11: Life Technologies and Expression Analysis (LTEA) Assay for ABC Transporter (ABCB11) using HepaRG (AID 2283463); details: mRNA level, 48 h; actives raise or lower the signal
In short: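 ABCB11 transcript levels are read by Fluidigm TaqMan qRT-PCR after 48 h chemical treatment of human HepaRG cells. Concentrations span 100 uM downward in half-log steps with 0.5% DMSO; gain or loss is fitted against DMSO controls.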

[15] = read-out: ABC Transporter (ABCC2), ABCC2 (gene 1244); experiment: LTEA_HepaRG_ABCC2: Life Technologies and Expression Analysis (LTEA) Assay for ABC Transporter (ABCC2) using HepaRG (AID 2283464); details: mRNA level, 48 h; actives raise or lower the signal
In short: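 Endpoint is ABCC2 transcript level from qRT-PCR, normalized to three housekeeping genes and fitted bidirectionally relative to DMSO. Human HepaRG cells received test chemical for 48 h at up to 100 uM (8 points, half-log steps, 0.5% DMSO), duplicate wells.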

[16] = read-out: Broad substrate specificity ATP-binding cassette transporter ABCG2 (Homo sapiens) (UniProt Q9UNQ0); experiment: LTEA_HepaRG_ABCG2: Life Technologies and Expression Analysis (LTEA) Assay for ABC Transporter (ABCG2) using HepaRG (AID 2283465); details: mRNA level, 48 h; actives raise or lower the signal
In short: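 Read-out is ABCG2 mRNA induction or loss quantified by qRT-PCR after 48 h chemical treatment of human HepaRG cells, normalized to three housekeeping genes. Concentrations reached 100 uM top in half-log steps; fitting was bidirectional against 0.5% DMSO.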

[17] = read-out: ATP-citrate lyase (ACLY), ACLY (gene 47); experiment: LTEA_HepaRG_ACLY: Life Technologies and Expression Analysis (LTEA) Assay for ATP-citrate lyase (ACLY) using HepaRG (AID 2283466); details: mRNA level, 48 h; actives raise or lower the signal
In short: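 HepaRG, 48 h exposure, 8-pt half-log dilutions (top 100 uM), 0.5% DMSO. Readout: ACLY mRNA, TaqMan qRT-PCR, housekeeping-normalized (ACTB/GAPDH/POLR2A). Bidirectional curve fit vs DMSO.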

[18] = read-out: Peroxisomal acyl-coenzyme A oxidase 1 (ACOX1) gene, ACOX1 (gene 51); experiment: LTEA_HepaRG_ACOX1: Life Technologies and Expression Analysis (LTEA) Assay for Peroxisomal acyl-coenzyme A oxidase 1 (ACOX1) gene using HepaRG (AID 2283467); details: mRNA level, 48 h; actives raise or lower the signal
In short: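 Measured by qRT-PCR against three housekeeping genes: ACOX1 transcript change in human HepaRG cells after 48 h dosing. Concentrations ran up to 100 uM in half-log steps. Curves were fitted bidirectionally relative to 0.5% DMSO.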

[19] = read-out: Bcl-2 (BAD) gene, BAD (gene 572); experiment: LTEA_HepaRG_BAD: Life Technologies and Expression Analysis (LTEA) Assay for Bcl-2 (BAD) gene using HepaRG (AID 2283469); details: mRNA level, 48 h; actives raise or lower the signal
In short: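 BAD transcript change, measured by qRT-PCR against three housekeeping genes and fitted in both directions relative to 0.5% DMSO, after 48 h chemical treatment of human HepaRG liver cells at concentrations up to 100 uM.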

[20] = read-out: Alkaline Phosphatase, Placental (ALPP) gene, ALPP (gene 250); experiment: LTEA_HepaRG_ALPP: Life Technologies and Expression Analysis (LTEA) Assay for Alkaline Phosphatase, Placental (ALPP) gene using HepaRG (AID 2283468); details: mRNA level, 48 h; actives raise or lower the signal
In short: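 ALPP transcript level, measured by qRT-PCR and normalized to three housekeeping genes (ACTB, GAPDH, POLR2A), after 48 h dosing of differentiated HepaRG in serum-free induction medium. Top concentration 100 uM with half-log dilutions (8 points, 0.5% DMSO, duplicates); bidirectional fitting relative to DMSO.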

Measured: AC50

Broad substrate specificity ATP-binding cassette transporter ABCG2 (Homo sapiens), sequence (Q9UNQ0 whole entry, looked up): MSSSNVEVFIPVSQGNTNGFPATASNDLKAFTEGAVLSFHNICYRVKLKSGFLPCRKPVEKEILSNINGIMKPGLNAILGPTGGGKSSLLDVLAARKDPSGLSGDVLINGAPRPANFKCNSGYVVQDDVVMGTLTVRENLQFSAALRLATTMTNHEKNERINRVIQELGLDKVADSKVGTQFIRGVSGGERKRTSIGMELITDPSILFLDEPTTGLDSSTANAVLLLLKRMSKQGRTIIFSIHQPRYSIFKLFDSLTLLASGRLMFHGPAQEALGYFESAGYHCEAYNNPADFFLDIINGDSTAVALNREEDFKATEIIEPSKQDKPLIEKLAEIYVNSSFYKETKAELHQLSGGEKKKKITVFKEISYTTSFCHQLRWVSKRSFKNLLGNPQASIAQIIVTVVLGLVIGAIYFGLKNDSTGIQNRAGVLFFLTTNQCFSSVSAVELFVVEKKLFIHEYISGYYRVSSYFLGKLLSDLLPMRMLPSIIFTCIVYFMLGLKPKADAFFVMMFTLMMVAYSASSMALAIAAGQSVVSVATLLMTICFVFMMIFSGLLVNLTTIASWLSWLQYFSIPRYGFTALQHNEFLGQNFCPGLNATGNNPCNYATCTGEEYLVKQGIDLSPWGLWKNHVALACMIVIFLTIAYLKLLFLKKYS

CCOc1cc(C(C)(C)C)ccc1C1COC(c2c(F)cccc2F)=N1 (stereo not given)
active: [5] 19.2 µM | [11] 6.97 µM | [15] 8.66 µM | [16] 9.15 µM
inactive: [1] | [2] | [3] | [4] | [6] | [7] | [8] | [9] | [10] | [12] | [13] | [14] | [17] | [18] | [19]

N#CN=C1SCCN1Cc1ccc(Cl)nc1
inactive: [1] | [2] | [3] | [4] | [5] | [6] | [7] | [10] | [11] | [12] | [13] | [14] | [15] | [16] | [17] | [18] | [19]

O=P(O)(O)CCCl
active: [1] 0.373 µM | [2] 0.261 µM
inactive: [3] | [4] | [5] | [6] | [7] | [9] | [11] | [12] | [13] | [14] | [15] | [16] | [17] | [18] | [19]

CCN(CC)C(=O)C(C)Oc1cccc2ccccc12 (stereo not given)
inactive: [1] | [2] | [6] | [7] | [11] | [12] | [13] | [15] | [17] | [19]
active: [3] 81.2 µM | [4] 82.9 µM | [5] 36.9 µM | [14] 50 µM | [16] 50 µM | [18] 69.8 µM

Cc1ccc(N=CN(C)C=Nc2ccc(C)cc2C)c(C)c1
inactive: [1] | [2] | [3] | [4] | [6] | [7] | [11] | [12] | [13] | [14] | [15] | [16] | [17] | [18] | [20] | [19]
active: [5] 41.2 µM

CO/N=C(/C1=NOCCO1)c1ccccc1Oc1ncnc(Oc2ccccc2Cl)c1F
active: [1] 28.5 µM | [3] 19.7 µM | [4] 24.9 µM | [5] 33 µM | [7] 10 µM | [9] 29.6 µM | [12] 29.7 µM | [13] 6.69 µM | [14] 29.2 µM | [15] 50 µM | [16] 8.72 µM | [17] 12.5 µM | [18] 15.4 µM
inactive: [2] | [6] | [11] | [19]

CCNC(=O)NC(=O)C(C#N)=NOC
active: [5] 50 µM | [13] 0.791 µM
inactive: [1] | [2] | [3] | [4] | [6] | [7] | [11] | [12] | [14] | [15] | [16] | [17] | [18] | [20] | [19]

Reference: PubChem BioAssay (EPA / NIEHS)
